Our source for the Potency, outcome and max activation values is PubChem BioAssay (Tox21).

For assay [1], the target named is Progesterone receptor (Homo sapiens) (UniProt P06401). In words: qHTS assay to identify small molecule agonists of the progesterone receptor (PR) signaling pathway (AID 1346784; calls by dose curve; also: nearly all actives have a fitted effect of over 30% in size). A digest of the protocol:
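PR-UAS-bla HEK 293T cells (beta-lactamase reporter under UAS) in 2% charcoal-stripped FBS, dosed with 23 nL compound after 6 hr, incubated 16hr at 37C. LiveBLAzer B/G FRET substrate added, fluorescence read after 2 hours.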
A general note: Quantitative high-throughput screening tests each substance at several concentrations.

The target is the same in assay [2]. The experiment in a line: qHTS assay to identify small molecule antagonists of the progesterone receptor (PR) signaling pathway (AID 1346795; active = well fitted inhibition curve with a large enough effect in the signal ratio in the repeat runs, not every such curve was filed as active; the % refers to the signal ratio). A digest of the protocol:
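PR-UAS-bla HEK293T cells with beta-lactamase reporter under UAS control, in 2% charcoal-stripped FBS, treated with compounds plus 1 nM promegestone (R5020, final) for 16 hr at 37C. Read-out: FRET beta-lactamase substrate fluorescence after 2 hr at room temperature.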

The nature of assay [3]: qHTS assay to identify small molecule antagonists of the progesterone receptor (PR) signaling pathway - cell viability counter screen (AID 1346798). Also: series mostly up to about 92 µM; nearly all actives have a fitted effect of over 50% in size. A digest of the protocol:
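PR-UAS-bla HEK293T cells, 3,000/well in 2% charcoal-stripped FBS medium, dosed with compounds plus R5020 agonist and incubated 16 h at 37C. Viability then measured in the same wells by CellTiter-Glo luminescence after 30 min at RT.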

Assay [4] in a line: qHTS assay to identify small molecule agonists of the progesterone receptor (PR) signaling pathway - cell viability counter screen (AID 1346799; calls by dose curve; also: nearly all actives have a fitted effect of over 45% in size; also: potency is read from the fitted curve at half-maximal effect). A digest of the protocol:
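Counter screen in the PR-UAS-bla HEK293T wells (2% charcoal-stripped FBS, 16 h compound exposure at 37 C) after the bla read. CellTiter-Glo added, 30 min at room temperature, luminescence read as cell viability.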

Assay [5] in a line: qHTS assay to identify small molecule antagonists of the TGF-beta/Smad signaling pathway - cell viability counter screen (AID 1346824). Also: nearly all actives have a fitted effect of over 50% in size. Put shortly:
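SBE-bla HEK 293T cells, incubated overnight, then compound plus 0.25 ng/mL TGF-beta1 (stock added) for 5 hr at 37 C. Viability was read in the same wells by CellTiter-Glo luminescence after 30 min at room temperature.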

Assay [6] in a line: qHTS assay to identify small molecule agonists of the TGF-beta/Smad signaling pathway (AID 1346859; active = well fitted activation curve with a large enough effect in the signal ratio in the repeat runs, not every such curve was filed as active; the % refers to the signal ratio; also: series mostly up to about 77 µM). Put shortly: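 SBE-bla HEK293T cells plated overnight, then compound exposure for 5 h at 37 C. Beta-lactamase reporter read with LiveBLAzer B/G FRET substrate after 2 h at room temperature, fluorescence at 405 nm excitation, 460/530 nm emission.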
Assay [7] has as its target Thyrotropin-releasing hormone receptor (Homo sapiens) (UniProt P34981). In words: qHTS assay to identify small molecule antagonists of the thyrotropin-releasing hormone receptor (TRHR) signaling pathway (AID 1346877; active = well fitted inhibition curve with a large enough effect in the repeat runs, not every such curve was filed as active; also: series mostly up to about 51 µM). A digest of the protocol: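 Screening used HEK293 cells engineered with TRHR, with a brief 5 min room-temperature compound exposure preceding addition of TRH to 1 nM. The read-out was kinetic calcium-dye fluorescence, concentration-response from 15 doses in triplicate.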

For assay [8] the target is unchanged. In words: qHTS assay to identify small molecule agonists of the thyrotropin-releasing hormone receptor (TRHR) signaling pathway (AID 1346891; calls by dose curve; also: series mostly up to about 58 µM). Put shortly:
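HEK293 cells expressing TRHR plated 18 h at 37 C/5% CO2, calcium dye-loaded 2 h at 37 C, then compound added (agonist mode); kinetic calcium fluorescence read 3 min at 1 s intervals; 15 concentrations in triplicate.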

Assay [9] in a line: Human pregnane X receptor (PXR) small molecule agonists, qHTS cell viability counter screen (AID 1346977). Also: nearly all actives have a fitted effect of over 50% in size. Also: potency is read from the fitted curve at half-maximal effect. A digest of the protocol: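 PXR-Luc HepG2 cells (2,000/well, 5% charcoal-stripped FBS) preincubated 5 hr, then exposed to compounds 24 hr at 37 C. Viability read in the same wells by CellTiter-Fluor fluorescence, reagent added at 23 hr, 1 hr incubation.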
Assay [10] is described as follows: Caspase-3/7 induction in HepG2 cells by small molecules, qHTS assay (AID 1346978). Also: nearly all actives have a fitted effect of over 15% in size. A digest of the protocol: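 Wild-type HepG2 cells, 2,000/well, settled 5 hr at 37 C and 5% CO2, then compound-treated for 17 hr; caspase-3/7 activity read by luminescent Caspase-Glo 3/7 after 30 min at room temperature.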
A short description of assay [11]: Caspase-3/7 induction in CHO-K1 cells by small molecules, qHTS cell viability counter screen (AID 1346979). Also: nearly all actives have a fitted effect of over 35% in size. Also: potency is read from the fitted curve at half-maximal effect. Put shortly: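 Wild-type CHO-K1 cells (1,500/well) treated with compound after 5 h plating; after 16 h at 37C, viability read as CellTiter-Fluor fluorescence following 1 h reagent incubation, in the same wells as the caspase read.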
Assay [12] in a line: Caspase-3/7 induction in CHO-K1 cells by small molecules, qHTS assay (AID 1346980). Also: nearly all actives have a fitted effect of over 15% in size. Put shortly: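 Wild-type CHO-K1 cells exposed to compounds for 17hr at 37 C, 5% CO2. Caspase-3/7 activity then measured by Caspase-Glo 3/7 luminescence after 30min at room temperature.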
Assay [13] in a line: Caspase-3/7 induction in HepG2 cells by small molecules, qHTS cell viability counter screen (AID 1346981). Also: nearly all actives have a fitted effect of over 30% in size. Also: potency is read from the fitted curve at half-maximal effect. A digest of the protocol:
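Multiplexed with the caspase-3/7 assay: HepG2 cells, 16 hr compound treatment, CellTiter-Fluor viability detection by fluorescence.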

Assay [14] deals with Nuclear receptor subfamily 1 group I member 2 (Homo sapiens) (UniProt O75469). The experiment in a line: Human pregnane X receptor (PXR) small molecule agonists, qHTS assay (AID 1346982). Also: nearly all actives have a fitted effect of over 35% in size. Also: potency is read from the fitted curve at half-maximal effect. Put shortly:
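We seeded PXR-Luc HepG2 cells in assay medium containing 5% charcoal-stripped FBS, added compounds 5 hr later, incubated 24 hr, and read luminescence with ONE-Glo reagent.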

In assay [15] the target is Nuclear receptor subfamily 1 group I member 2 (Rattus norvegicus) (UniProt Q9R1A7). In words: Rat pregnane X receptor (rPXR) activation by small molecules, qHTS assay (AID 1346983). Also: nearly all actives have a fitted effect of over 20% in size. To be noted: rPXR luciferase reporter cells, One-Glo luminescence, 24 h; max activation: stronger effect = higher value. A digest of the protocol: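 Cell-based rPXR activation assay: rPXR cells, 2,000 per well, rested 5hr at 37 C, then exposed to compounds in DMSO for 24 hr at 37 C. Luciferase activity read by One-Glo luminescence after 30 min at room temperature.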

In assay [16] the target is Nuclear receptor subfamily 1 group I member 2 (Homo sapiens) (UniProt O75469). The experiment in a line: CYP3A4 induction through human pregnane X receptor (PXR) by small molecules, qHTS assay (AID 1346984). Also: nearly all actives have a fitted effect of over 40% in size. Also: potency is read from the fitted curve at half-maximal effect. A digest of the protocol:
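qHTS, concentration-response format: HepG2 DPX-2 line, PXR/CYP3A4-luc. Exposure 24 h, 37C. Substrate Luciferin-IPA 3uM final, 3 h. Detection One-Glo, 30 min RT.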

Assay [17] has the same target. In words: Human pregnane X receptor (PXR) activation by small molecules, qHTS assay (AID 1346985). Also: nearly all actives have a fitted effect of over 40% in size. Put shortly:
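DPX-2 cells (HepG2 co-transfected with a PXR response element and a CYP3A4-promoter luciferase construct) were seeded at 2,000 per well, rested 5 hr at 37C, then exposed to DMSO-dissolved compounds for 24 hr. Activation was read as luciferase luminescence.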

The target of assay [18] is Cytochrome P450 2D6 (Homo sapiens) (UniProt P10635). In words: Cytochrome P450 Family 2 Subfamily D Member 6 (CYP2D6) small molecule antagonists: luciferase reporter qHTS assay (AID 1671196). Also: nearly all actives have a fitted effect of over 50% in size. Also: potency is read from the fitted curve at half-maximal effect. Put shortly: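 Luminescence (RLU), read 20 min after detection reagent, indicated CYP2D6 conversion of proluciferin to luciferin during a 1 h NADPH-dependent reaction at room temperature.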
(Reporter assays use an easily measured gene product as a stand-in for the process of interest.)

For assay [19], the target named is Cytochrome P450 2C19 (Homo sapiens) (UniProt P33261). In words: Cytochrome P450 Family 2 Subfamily C Member 19 (CYP2C19) small molecule antagonists: luciferase reporter qHTS assay (AID 1671197). Also: nearly all actives have a fitted effect of over 65% in size. Also: potency is read from the fitted curve at half-maximal effect. A digest of the protocol: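 Enzyme-substrate mix with proluciferin substrate (P450-Glo CYP2C19 system) preincubated with compounds 10 min at room temperature; NADPH regeneration solution added, 37C for 1 h; detection reagent stops reaction, luminescence read after 20 min. Ketoconazole positive control.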

Assay [20] can be described thus: qHTS assay to identify small molecule agonists of the TGF-beta/Smad signaling pathway - cell viability counter screen (AID 1346829). Also: top concentration of the series differs between compounds; nearly all actives have a fitted effect of over 45% in size. Put shortly: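 CellTiter-Glo luminescence readout; SBE-bla HEK 293T cells, overnight plating, compound 5 hr at 37 C/5% CO2, then bla substrate 2 hr RT, then CellTiter-Glo 30 min RT.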

Molecules are shown by their SMILES. Values joined by “and” are separate entries in the source; they are usually repeats but may differ in a detail not shown here. Equal values may be shown once. Inconclusive results are not listed. Where a structure was tested more than once in an assay, its records may differ in their call. Active and inactive are the calls of the source. Unless noted, calls follow the shape of the dose curve; as a rule, active = well fitted curve in the direction sought with a large enough effect in the repeat runs; inconclusive = weak or mixed curves; inactive = no such curve, though single readings can be large; an effect the other way counts as inactive or inconclusive.
% is scaled to controls: 0 for no effect and ±100 for the full control effect.

Cytochrome P450 2C19 (Homo sapiens), sequence (P33261 whole entry, looked up): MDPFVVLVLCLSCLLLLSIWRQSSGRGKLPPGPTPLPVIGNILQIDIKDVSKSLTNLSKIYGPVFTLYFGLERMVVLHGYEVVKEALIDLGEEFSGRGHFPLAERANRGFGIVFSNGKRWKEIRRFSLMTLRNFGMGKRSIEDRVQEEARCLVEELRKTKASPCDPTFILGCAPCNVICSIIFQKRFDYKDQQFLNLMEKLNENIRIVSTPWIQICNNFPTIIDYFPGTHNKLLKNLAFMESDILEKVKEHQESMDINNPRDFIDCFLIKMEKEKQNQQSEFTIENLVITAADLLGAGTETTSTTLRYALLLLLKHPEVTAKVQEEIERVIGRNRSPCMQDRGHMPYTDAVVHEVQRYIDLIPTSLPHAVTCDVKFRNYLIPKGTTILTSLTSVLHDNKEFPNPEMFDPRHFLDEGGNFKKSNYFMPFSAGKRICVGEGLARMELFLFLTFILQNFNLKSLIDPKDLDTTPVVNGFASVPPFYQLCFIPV
Progesterone receptor (Homo sapiens), sequence (P06401 whole entry, looked up): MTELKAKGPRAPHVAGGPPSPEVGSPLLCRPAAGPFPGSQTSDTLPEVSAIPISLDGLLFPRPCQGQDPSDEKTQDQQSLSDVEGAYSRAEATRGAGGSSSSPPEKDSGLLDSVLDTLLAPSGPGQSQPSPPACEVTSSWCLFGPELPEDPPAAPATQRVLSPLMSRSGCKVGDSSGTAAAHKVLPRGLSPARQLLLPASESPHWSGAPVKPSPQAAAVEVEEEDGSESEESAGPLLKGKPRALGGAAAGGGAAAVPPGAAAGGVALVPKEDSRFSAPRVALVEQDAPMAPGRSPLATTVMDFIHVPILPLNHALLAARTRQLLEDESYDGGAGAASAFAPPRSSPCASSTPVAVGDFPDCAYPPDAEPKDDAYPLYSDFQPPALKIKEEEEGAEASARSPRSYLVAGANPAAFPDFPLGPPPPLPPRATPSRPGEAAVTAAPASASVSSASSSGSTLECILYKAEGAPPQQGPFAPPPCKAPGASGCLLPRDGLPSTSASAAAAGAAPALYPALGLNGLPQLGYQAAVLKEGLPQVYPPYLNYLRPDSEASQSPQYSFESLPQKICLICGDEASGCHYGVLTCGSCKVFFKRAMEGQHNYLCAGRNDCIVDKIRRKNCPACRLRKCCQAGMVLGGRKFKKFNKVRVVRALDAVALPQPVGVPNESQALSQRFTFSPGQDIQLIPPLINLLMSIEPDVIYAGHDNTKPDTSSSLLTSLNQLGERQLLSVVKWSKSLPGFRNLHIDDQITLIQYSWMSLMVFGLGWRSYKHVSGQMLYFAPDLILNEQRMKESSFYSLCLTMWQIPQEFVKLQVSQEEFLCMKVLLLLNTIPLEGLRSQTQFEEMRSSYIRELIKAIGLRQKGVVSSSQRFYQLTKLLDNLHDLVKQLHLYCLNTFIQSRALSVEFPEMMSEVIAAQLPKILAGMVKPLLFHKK
Nuclear receptor subfamily 1 group I member 2 (Homo sapiens), sequence (O75469 whole entry, looked up): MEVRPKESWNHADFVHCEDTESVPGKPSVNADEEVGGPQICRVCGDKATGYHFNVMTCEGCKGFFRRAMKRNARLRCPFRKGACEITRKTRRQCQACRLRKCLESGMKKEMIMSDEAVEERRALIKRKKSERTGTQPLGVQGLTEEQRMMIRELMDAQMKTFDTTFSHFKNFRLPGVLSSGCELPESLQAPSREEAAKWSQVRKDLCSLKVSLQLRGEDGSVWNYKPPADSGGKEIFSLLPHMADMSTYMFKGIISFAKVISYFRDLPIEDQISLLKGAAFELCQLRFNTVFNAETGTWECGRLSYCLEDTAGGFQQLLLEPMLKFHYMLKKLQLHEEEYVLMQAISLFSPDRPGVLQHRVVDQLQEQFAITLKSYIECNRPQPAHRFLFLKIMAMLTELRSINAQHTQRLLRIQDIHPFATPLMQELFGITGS
Cytochrome P450 2D6 (Homo sapiens), sequence (P10635 whole entry, looked up): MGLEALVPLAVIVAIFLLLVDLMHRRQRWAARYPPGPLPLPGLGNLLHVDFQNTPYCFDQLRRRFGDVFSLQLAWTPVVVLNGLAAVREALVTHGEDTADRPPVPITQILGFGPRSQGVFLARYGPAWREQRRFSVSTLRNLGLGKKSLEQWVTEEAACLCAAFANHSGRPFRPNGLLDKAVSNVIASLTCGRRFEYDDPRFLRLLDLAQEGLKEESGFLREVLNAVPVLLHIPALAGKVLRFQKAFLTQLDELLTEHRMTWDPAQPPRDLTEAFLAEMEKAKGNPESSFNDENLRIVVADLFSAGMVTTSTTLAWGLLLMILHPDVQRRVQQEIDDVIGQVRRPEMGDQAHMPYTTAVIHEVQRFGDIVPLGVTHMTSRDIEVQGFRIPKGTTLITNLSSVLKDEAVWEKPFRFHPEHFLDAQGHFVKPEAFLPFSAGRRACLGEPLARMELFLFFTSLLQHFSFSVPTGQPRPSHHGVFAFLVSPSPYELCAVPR
Nuclear receptor subfamily 1 group I member 2 (Rattus norvegicus), sequence (Q9R1A7 whole entry, looked up): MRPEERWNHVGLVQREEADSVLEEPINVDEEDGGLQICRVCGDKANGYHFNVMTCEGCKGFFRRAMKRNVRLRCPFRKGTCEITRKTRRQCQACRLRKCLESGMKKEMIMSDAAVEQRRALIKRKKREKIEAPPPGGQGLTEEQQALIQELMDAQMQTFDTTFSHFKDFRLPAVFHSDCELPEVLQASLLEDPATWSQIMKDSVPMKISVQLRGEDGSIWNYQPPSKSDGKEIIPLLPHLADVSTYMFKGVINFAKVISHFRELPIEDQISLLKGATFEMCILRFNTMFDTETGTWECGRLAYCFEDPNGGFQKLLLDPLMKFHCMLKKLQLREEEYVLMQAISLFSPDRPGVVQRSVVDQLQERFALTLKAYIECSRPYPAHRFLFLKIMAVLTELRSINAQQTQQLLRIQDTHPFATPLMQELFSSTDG
Thyrotropin-releasing hormone receptor (Homo sapiens), sequence (P34981 whole entry, looked up): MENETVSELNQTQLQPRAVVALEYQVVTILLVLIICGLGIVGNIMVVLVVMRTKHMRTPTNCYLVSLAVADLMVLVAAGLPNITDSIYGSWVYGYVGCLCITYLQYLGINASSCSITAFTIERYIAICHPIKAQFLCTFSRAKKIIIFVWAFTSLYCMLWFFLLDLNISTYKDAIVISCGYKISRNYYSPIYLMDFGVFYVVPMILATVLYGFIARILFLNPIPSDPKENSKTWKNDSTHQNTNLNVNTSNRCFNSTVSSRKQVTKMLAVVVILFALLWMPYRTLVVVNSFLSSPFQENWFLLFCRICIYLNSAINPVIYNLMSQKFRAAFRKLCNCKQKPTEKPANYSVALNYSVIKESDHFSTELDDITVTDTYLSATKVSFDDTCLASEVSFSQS

With `NC(CO)(CO)CO`, the Potency result in [1], in assay [2], in assay [3], in assay [4], in [5] and in assay [7] was “inactive” each time. For the same compound, the Potency result in assay [8], in [9], in [10], in assay [11], in [12] and in assay [13] was “inactive” in each case. For the same compound, the Potency result in assay [14], in assay [16], in assay [18] and in assay [19] was “inactive” each time. In addition, the result in assay [6] and in assay [17] was inactive. In addition, the max activation in assay [15] was -3.86% (inactive).

Regarding `NS(=O)(=O)c1cc2c(cc1Cl)NCNS2(=O)=O`, the Potency entry in assay [1], in [2], in assay [3], in [4], in [5] and in assay [7] was “inactive” throughout. Besides, the Potency result in assay [8], in [9], in [11], in [13], in [14] and in assay [18] was “inactive” in each case. The call in assay [6] was inactive. The Potency in assay [19] was 62.3 µM (active) and inactive.

Turning to `O=c1[nH]cc(F)c(=O)[nH]1`, the Potency result in assay [1], in [2], in assay [5], in [20], in [7] and in assay [8] was “inactive” throughout. The Potency entry in [9], in assay [12] and in assay [13] was “inactive” in each case. Further, the Potency in assay [4] was 28.3 µM (active) and inactive; in assay [14] it was 31.8 µM (active) and 24.9 µM (active) and inactive; in [18], “inactive and 34.7 µM (active)”; in assay [19], 20.8 µM (active) and inactive. Moreover, the result in [6] was inactive.

In the case of `CN1CCc2cccc3c2[C@H]1Cc1ccc(O)c(O)c1-3`, the Potency result in assay [1], in assay [3], in assay [5], in assay [20], in assay [7] and in assay [8] was “inactive” throughout. Besides, the Potency entry in [14] and in assay [19] was “inactive” in each case. The outcome in [6] and in [17] was inactive. Also, the Potency in assay [9] is 43.7 µM (active) and 18.1 µM (active) and 29.8 µM (active); in [11] it was 55 µM (active) and 22.8 µM (active) and 23.7 µM (active); in assay [13] it was 61.8 µM (active) and 25.6 µM (active); in assay [16], 6.31 µM (active); in [18], 45.3 µM (active) and 11.8 µM (active) and 38.9 µM (active). Moreover, the max activation in assay [15] is 9.82% (inactive).

As to `Nc1ccc(O)c([N+](=O)[O-])c1`, the Potency entry in assay [5], in assay [20], in assay [7], in assay [8], in assay [10] and in assay [12] was “inactive” throughout. For the same compound, the outcome in [6] was inactive. In addition, the Potency in assay [11] is 47.1 µM (active); in [13], 61.1 µM (active); in assay [14], 19.3 µM (active); in assay [19], 22.2 µM (active).

Consider `CN1[C@@H]2CC(OC(=O)[C@H](CO)c3ccccc3)C[C@H]1[C@@H]1O[C@@H]12` (stereo not given in full), for which the Potency result in [1], in assay [2], in [3], in assay [4], in [5] and in assay [9] was “inactive” in each case. Moreover, the Potency result in [11], in [13] and in [14] was “inactive” each time. Further, the call in assay [6] and in assay [17] was inactive. Besides, the max activation in assay [15] is 6.06% (inactive) and -0.026% (inactive).

Regarding `CC(=O)CCC(=O)O`, the Potency result in assay [3], in assay [4], in assay [5], in assay [20], in assay [9] and in assay [11] was “inactive” throughout. Further, the Potency result in [13], in [14], in assay [16], in [18] and in [19] was “inactive” in each case. The call in assay [6] and in assay [17] was inactive. The max activation in [15] was -1.2% (inactive).
